Sampled rows, rich in hits. Any-hit rate of the full collection: about 4.8%.
DAX1 inh-1 – inhibits human nuclear receptor DAX1; P51843; HEK293 Gal4-DAX1 luciferase reporter, luminescence; inhibition, % at 6.75 µM; 340,000 tested, 0.99% active; AID 504766;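 active = inhibition above the mean over all tested compounds plus 3 SD, cut at about 4.2% in these data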;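 note: 0% = DAX1-transfected cells with DMSO and 100% = empty-vector control cells with DMSO; inhibition shows as a rise in luminescence from relieved DAX1 repression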
DAX1 inh-2 – DAX1 (NR0B1) inhibition, primary screen; inhibition, % at 6.8 µM; HEK293T StAR-luciferase reporter, SF-1/DAX-1 repression relief; 370,000 tested, 1.1% active;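 active = inhibition above the mean over all tested compounds plus 3 SD, cut at about 3.6% in these data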;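 note: 0% = DAX-1 cells with DMSO and 100% = cells lacking DAX-1 with DMSO; higher inhibition means more luminescence from relief of DAX-1 repression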
hgDAF12 agonist – hgDAF-12 agonism, primary luciferase screen; HEK293 GAL4-hgDAF12 UAS-luciferase reporter, agonist luminescence; normalized to butyrate control; activation, % at 6.8 µM; 370,000 tested, 1.8% active; AID 687014;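 active = activation above a cutoff set at the mean of all screened compounds plus 3 SD, cut at about 10% in these data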;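 note: 0% = DMSO wells and 100% = sodium butyrate wells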
Rev-erbA mod – modulators of human Rev-erb alpha DNA binding. P20393. Rev-erbα–FITC-DNA binding, fluorescence polarization, 90 min. activity, % at 10 µM. 370,000 tested, 0.79% active. AID 1259318;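 active = activity above about 14%, limit read from the data; passing the limit was not always enough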;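 note: 0% = DMSO wells with 35 nM protein and 100% = DMSO wells with 750 nM protein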
Target sequence (P20393 whole entry, looked up): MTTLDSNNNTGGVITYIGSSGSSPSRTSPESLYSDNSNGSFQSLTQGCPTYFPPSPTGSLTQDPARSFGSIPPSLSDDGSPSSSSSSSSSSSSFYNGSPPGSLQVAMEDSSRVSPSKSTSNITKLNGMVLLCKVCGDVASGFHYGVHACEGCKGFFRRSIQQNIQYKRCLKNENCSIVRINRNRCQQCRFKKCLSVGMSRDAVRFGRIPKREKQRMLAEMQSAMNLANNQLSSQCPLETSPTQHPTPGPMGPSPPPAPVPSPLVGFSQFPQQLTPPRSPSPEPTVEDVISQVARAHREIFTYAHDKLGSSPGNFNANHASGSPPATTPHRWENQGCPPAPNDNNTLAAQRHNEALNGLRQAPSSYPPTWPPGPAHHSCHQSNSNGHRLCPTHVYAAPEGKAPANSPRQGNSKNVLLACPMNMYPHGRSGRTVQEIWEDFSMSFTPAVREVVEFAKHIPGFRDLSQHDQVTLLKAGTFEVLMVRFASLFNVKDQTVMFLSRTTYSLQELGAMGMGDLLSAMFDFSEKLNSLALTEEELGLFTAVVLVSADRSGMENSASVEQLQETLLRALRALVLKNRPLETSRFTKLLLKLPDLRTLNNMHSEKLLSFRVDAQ
ssDAF-12 act – activates DAF-12 receptor from parasite S. stercoralis; AID 652126; activation, % at 6.8 µM; HEK293 ssDAF-12/GRIP1 lit1-tk-luc reporter, luminescence; % of 3 µM dafachronic acid response; 370,000 tested, 1% active;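 active = activation above the mean over all tested compounds plus 3 SD, cut at about 0.9% in these data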;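 note: 0% = DMSO-only wells and 100% = 3 µM delta7-dafachronic acid wells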
hcDAF12 agonist – H. contortus DAF-12 activation, primary screen; HEK293 hcDAF-12 lit1-tk-luc reporter, luminescence; 0% DMSO, 100% Δ7-dafachronic acid; activation, % at 6.8 µM; 370,000 tested, 1.4% active; AID 652067;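 active = activation above the mean of all tested compounds plus 3 SD, cut at about 5.5% in these data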;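 note: 100% = response to 3 µM Δ7-dafachronic acid high control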
LXR ag – counter-screen for hcDAF-12 agonists: agonists of human LXR-beta | shares compounds with hcDAF12 agonist | HEK293 Gal4-LXR tk-luc reporter, luminescence, 24 h; normalized: DMSO 0%, positive control 100% | activation, % at 6.8 µM | 3,400 tested, under 10 active | AID 743027;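 active = mean percent activation of the reporter above a cutoff set as the average over tested compounds plus their standard deviation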
hcDAF12 conf – hcDAF-12 agonism, confirmation assay; shares compounds with hcDAF12 agonist; HEK293 hcDAF-12 lit1-tk-luc reporter, luminescence; % of Δ7-dafachronic acid response; activation, % at 6.8 µM; 3,400 tested, 61% active;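 active = mean activation across triplicate tests above the threshold derived from the earlier primary screen, cut at about 5.5% in these data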;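 note: 0% = DMSO only wells and 100% = 3 µM Δ7-dafachronic acid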
* marks the source's active call; other numbers are inactive results.

NS(=O)(=O)c1ccc(NC(=O)COC(=O)CC2Sc3ccccc3NC2=O)cc1 (stereo not given) was read as DAX1 inh-1 1, DAX1 inh-2 2, hgDAF12 agonist 7, Rev-erbA mod -7, ssDAF-12 act 0 and hcDAF12 agonist 3.
Cc1ccccc1CN1CCCCC(NC(=O)c2ccc(-c3ccccc3)cc2)C1=O (stereo not given) was read as DAX1 inh-2 -4, hgDAF12 agonist -1, Rev-erbA mod -5, ssDAF-12 act -2 and hcDAF12 agonist -6.
O=C(Nc1ccccc1)c1cn2ccccc2n1 was read as DAX1 inh-1 -4, DAX1 inh-2 3, hgDAF12 agonist 10, Rev-erbA mod -1, ssDAF-12 act 0, hcDAF12 agonist 7.0*, LXR ag 1 and hcDAF12 conf 5.
Screening C=CCN(C)CC#Cc1ccc(OC)cc1 returned DAX1 inh-2 0, hgDAF12 agonist -2, Rev-erbA mod -1, ssDAF-12 act 0 and hcDAF12 agonist -2.
`Cn1c(SCC(=O)Nc2cccc(F)c2)nc2c([nH]c3ccccc32)c1=O` gave DAX1 inh-1 0, DAX1 inh-2 0, hgDAF12 agonist 3, Rev-erbA mod 12, ssDAF-12 act 0, hcDAF12 agonist 6.7*, LXR ag 0 and hcDAF12 conf 4.
COC(=O)C12C=C3CC(C)=C3C(=O)N1Cc1[nH]c3ccccc3c1C2 (stereo not given) was read as DAX1 inh-2 0, hgDAF12 agonist 2, Rev-erbA mod 0, ssDAF-12 act 0, hcDAF12 agonist 8.1*, LXR ag 0 and hcDAF12 conf 5.9*.
`O=C(O)C(=O)/C(=C\c1cccc2ccccc12)c1ccc2ccccc2n1` gave DAX1 inh-1 1, DAX1 inh-2 1, hgDAF12 agonist 1, Rev-erbA mod -1, ssDAF-12 act 0 and hcDAF12 agonist 2.
`CCOc1ccc(-c2nnc(-c3ccc(OC)cc3)o2)cc1` gave DAX1 inh-1 1, DAX1 inh-2 0, hgDAF12 agonist 1, Rev-erbA mod 3, ssDAF-12 act -1 and hcDAF12 agonist -1.
For Fc1ccc(Nc2nc(N3CCOCC3)nc(N3CCOCC3)n2)cc1 the results were DAX1 inh-1 1, DAX1 inh-2 0, hgDAF12 agonist 0, Rev-erbA mod -5, ssDAF-12 act -1 and hcDAF12 agonist -2.
C/C(=N\NC(=O)c1cccc2ccccc12)c1ccccn1 was read as DAX1 inh-1 -1, DAX1 inh-2 -1, hgDAF12 agonist 0, Rev-erbA mod 6, ssDAF-12 act -1 and hcDAF12 agonist -2.
For Cc1ccc(NCC(=O)c2ccccc2)cc1Cl the results were DAX1 inh-1 1, DAX1 inh-2 0, hgDAF12 agonist 2, Rev-erbA mod -2, ssDAF-12 act 0, hcDAF12 agonist 7.7*, LXR ag 0 and hcDAF12 conf 3.
Screening Cc1cccc2c3nc4ccccc4nc3n(C)c12 returned DAX1 inh-1 2, DAX1 inh-2 1, hgDAF12 agonist 9, Rev-erbA mod -10, ssDAF-12 act 1, hcDAF12 agonist 6.7*, LXR ag 1 and hcDAF12 conf 11*.
`CCCCON1C(=O)c2cccc3cccc(c23)C1=O` gave DAX1 inh-1 0, DAX1 inh-2 0, hgDAF12 agonist 3, Rev-erbA mod 0, ssDAF-12 act 0, hcDAF12 agonist 9.6*, LXR ag 0 and hcDAF12 conf 7.4*.
`Oc1cc2ccccc2cc1-c1n[nH]c(=S)o1` gave DAX1 inh-1 1, DAX1 inh-2 0, hgDAF12 agonist -1, Rev-erbA mod 0, ssDAF-12 act -1 and hcDAF12 agonist 3.
C[C@H](CO)N1C[C@H](C)[C@@H](CN(C)C(=O)Nc2cccc(Oc3ccccn3)c2)OCc2cn(nn2)CCCC1=O was read as DAX1 inh-2 2, hgDAF12 agonist 1, Rev-erbA mod -3, ssDAF-12 act -1 and hcDAF12 agonist -1.
CCc1cc2c(nc1CC)CCCN2S(=O)(=O)c1ccc(C)cc1 was read as DAX1 inh-2 -2, hgDAF12 agonist -4, Rev-erbA mod -2, ssDAF-12 act -2 and hcDAF12 agonist -1.
`O=[N+]([O-])c1cccc2ccc(/C=C/c3ccc(C(F)(F)F)cc3)nc12` gave DAX1 inh-1 0, DAX1 inh-2 0, hgDAF12 agonist 2, Rev-erbA mod 1, ssDAF-12 act 0, hcDAF12 agonist 7.6*, LXR ag 0 and hcDAF12 conf 2.
`Cc1cc(/C=C2\SC(=S)NC2=O)c(C)[nH]1` gave DAX1 inh-1 0, DAX1 inh-2 1, hgDAF12 agonist -1, Rev-erbA mod -13, ssDAF-12 act 0 and hcDAF12 agonist 1.
`COc1ccccc1C(=O)NNC(=O)c1ccc(NS(=O)(=O)c2cccs2)cc1` gave DAX1 inh-1 1, DAX1 inh-2 2, hgDAF12 agonist -1, Rev-erbA mod 4, ssDAF-12 act 1, hcDAF12 agonist 10*, LXR ag 0 and hcDAF12 conf 6.4*.
Screening C=CCn1c(C)nnc1SCC(=O)Nc1nc(C)c(C(=O)N(C)C)s1 returned DAX1 inh-1 2, DAX1 inh-2 0, hgDAF12 agonist 3, Rev-erbA mod -1, ssDAF-12 act -1, hcDAF12 agonist 7.3*, LXR ag 0 and hcDAF12 conf 1.
`COc1ccccc1C(=O)NCc1ccc(-c2nc3ccccc3s2)cc1` gave DAX1 inh-1 -2, DAX1 inh-2 -2, hgDAF12 agonist -10, Rev-erbA mod 5, ssDAF-12 act -3 and hcDAF12 agonist -5.
Cc1ccccc1CNC1CCC12CCC(c1ccccc1)CC2 (stereo not given) was read as hgDAF12 agonist 2, Rev-erbA mod 3, ssDAF-12 act -1 and hcDAF12 agonist -1.
Cc1c(O)ccc(/C=N/Nc2ncccc2[N+](=O)[O-])c1O was read as DAX1 inh-1 0, DAX1 inh-2 1, hgDAF12 agonist 10, Rev-erbA mod -7, ssDAF-12 act 1.2*, hcDAF12 agonist 7.5*, LXR ag 2 and hcDAF12 conf 6.0*.

Source: PubChem (several laboratories)
